Common to all, as to assay: DAPPL (digital affinity profiling via proximity ligation, sequencing); 10 mM Tris-HCl pH 7.5, 50 mM NaCl, 1 mM DTT, 4% glycerol, room temperature, 30 min; GST-TFs on glutathione beads, 16-mer random dsDNA library, 0.1% formaldehyde crosslink after washing; high values mean tight binding
Holding throughout (settings): protein: recombinant; tags: N-terminal GST; dsDNA, one strand shown

In one assay the target is T1, FLI1 (Homo sapiens, UniProt Q01543 1-452).
T1 sequence: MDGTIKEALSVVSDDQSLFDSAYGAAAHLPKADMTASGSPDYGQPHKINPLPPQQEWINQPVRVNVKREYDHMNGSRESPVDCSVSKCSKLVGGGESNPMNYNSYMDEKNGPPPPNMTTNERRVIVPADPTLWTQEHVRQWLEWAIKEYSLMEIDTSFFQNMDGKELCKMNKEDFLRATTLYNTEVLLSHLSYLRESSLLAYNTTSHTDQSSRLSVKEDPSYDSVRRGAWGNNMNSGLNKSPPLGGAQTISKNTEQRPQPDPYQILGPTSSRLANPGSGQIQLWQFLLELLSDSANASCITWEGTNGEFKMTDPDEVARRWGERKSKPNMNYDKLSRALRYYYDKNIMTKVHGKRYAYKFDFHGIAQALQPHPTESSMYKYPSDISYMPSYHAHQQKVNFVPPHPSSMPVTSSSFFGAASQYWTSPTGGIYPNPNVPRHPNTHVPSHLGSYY
An outline of the steps:
(§1)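 After expression in yeast as GST fusions, human transcription factors were bound to glutathione beads, DNA-barcoded and mixed with a tag-only sample. The pools were incubated with 200 nmole of a 16-mer random double-stranded DNA library in Tris/NaCl/DTT/glycerol buffer (30 min, room temperature), washed and crosslinked with 0.1% formaldehyde. Proximity ligation with BsaI/T4 ligase ran for 1 h at 37 °C, before PCR amplification and sequencing on an Illumina NextSeq500. Binding signal is a hexamer's read frequency for a factor divided by its frequency for the tag-only sample.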

In a further assay the target is T2, GABPA (Homo sapiens, UniProt Q06546 1-454).
T2 sequence: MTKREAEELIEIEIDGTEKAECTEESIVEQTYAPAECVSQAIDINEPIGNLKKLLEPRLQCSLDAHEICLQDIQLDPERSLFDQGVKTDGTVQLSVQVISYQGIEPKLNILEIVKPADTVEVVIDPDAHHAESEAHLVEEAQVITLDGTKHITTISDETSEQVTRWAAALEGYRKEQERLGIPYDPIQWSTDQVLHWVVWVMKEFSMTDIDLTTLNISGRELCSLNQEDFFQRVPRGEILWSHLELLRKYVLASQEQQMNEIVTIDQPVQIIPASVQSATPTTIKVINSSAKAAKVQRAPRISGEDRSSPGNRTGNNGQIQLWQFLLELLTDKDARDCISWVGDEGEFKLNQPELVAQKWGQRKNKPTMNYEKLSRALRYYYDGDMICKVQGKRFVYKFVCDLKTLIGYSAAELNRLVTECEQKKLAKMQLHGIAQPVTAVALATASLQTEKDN
In short, it runs like this: as §1

In a further assay the target is T3, ERG (Homo sapiens, UniProt P11308 1-479).
T3 sequence: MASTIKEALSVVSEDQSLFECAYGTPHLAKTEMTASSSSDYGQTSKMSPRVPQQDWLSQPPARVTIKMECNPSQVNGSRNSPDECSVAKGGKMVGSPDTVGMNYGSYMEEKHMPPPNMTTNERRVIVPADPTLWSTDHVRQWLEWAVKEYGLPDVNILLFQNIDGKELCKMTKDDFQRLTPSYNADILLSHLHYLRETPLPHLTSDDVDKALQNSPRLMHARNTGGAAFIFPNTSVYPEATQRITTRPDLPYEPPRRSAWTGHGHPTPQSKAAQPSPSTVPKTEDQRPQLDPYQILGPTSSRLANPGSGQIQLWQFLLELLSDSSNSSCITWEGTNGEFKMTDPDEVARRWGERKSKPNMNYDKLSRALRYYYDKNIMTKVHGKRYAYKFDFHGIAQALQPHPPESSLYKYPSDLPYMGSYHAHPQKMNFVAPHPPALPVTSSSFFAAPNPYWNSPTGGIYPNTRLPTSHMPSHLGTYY
In short, it runs like this:
as §1

A further assay deals with ELF1 (Homo sapiens, UniProt P32519 1-619). In short, it runs like this: as §1
Another assay deals with T4, EHF (Homo sapiens, UniProt Q9NZC4 1-300).
T4 sequence: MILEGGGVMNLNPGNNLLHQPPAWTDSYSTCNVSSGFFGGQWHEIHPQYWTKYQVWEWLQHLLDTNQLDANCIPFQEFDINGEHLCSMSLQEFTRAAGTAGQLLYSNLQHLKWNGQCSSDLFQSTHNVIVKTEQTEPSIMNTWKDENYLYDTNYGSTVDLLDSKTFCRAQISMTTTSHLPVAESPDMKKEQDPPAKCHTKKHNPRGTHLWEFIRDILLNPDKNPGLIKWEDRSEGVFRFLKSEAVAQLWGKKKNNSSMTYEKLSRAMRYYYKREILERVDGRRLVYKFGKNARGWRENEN
In short, it runs like this:
as §1

The target in another assay is SPI1 (Homo sapiens, UniProt P17947 1-270). In short, it runs like this: as §1
The next assay has as its target SPIB (Homo sapiens, UniProt Q01892 1-262). In short, it runs like this: as §1
Another assay addresses T5, ELK3 (Homo sapiens, UniProt P41970 1-407).
T5 sequence: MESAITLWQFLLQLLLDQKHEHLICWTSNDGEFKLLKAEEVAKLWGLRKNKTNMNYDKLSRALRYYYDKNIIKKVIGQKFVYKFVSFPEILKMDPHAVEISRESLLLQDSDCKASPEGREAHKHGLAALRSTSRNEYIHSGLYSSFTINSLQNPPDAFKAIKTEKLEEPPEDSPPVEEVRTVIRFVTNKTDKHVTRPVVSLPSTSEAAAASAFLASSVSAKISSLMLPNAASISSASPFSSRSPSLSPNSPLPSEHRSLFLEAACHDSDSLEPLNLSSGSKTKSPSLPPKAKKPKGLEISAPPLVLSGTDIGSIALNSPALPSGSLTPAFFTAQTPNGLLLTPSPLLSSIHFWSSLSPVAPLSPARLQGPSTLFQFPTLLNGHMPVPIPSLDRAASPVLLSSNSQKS
In short, it runs like this:
as §1

Another assay addresses T6, FEV (Homo sapiens, UniProt Q99581 1-238).
T6 sequence: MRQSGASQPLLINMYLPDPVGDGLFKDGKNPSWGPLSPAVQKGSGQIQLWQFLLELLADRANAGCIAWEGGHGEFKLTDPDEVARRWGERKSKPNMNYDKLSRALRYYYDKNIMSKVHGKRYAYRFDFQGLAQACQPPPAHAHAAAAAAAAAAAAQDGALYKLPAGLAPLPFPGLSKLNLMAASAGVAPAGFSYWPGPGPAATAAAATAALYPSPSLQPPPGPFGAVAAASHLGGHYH
An outline of the steps: as §1

The target of a further assay is ETV5 (Homo sapiens, UniProt P41161 1-510). In short, it runs like this:
as §1

For another assay, the target named is T7, SPIC (Homo sapiens, UniProt Q8N5J4 1-248).
T7 sequence: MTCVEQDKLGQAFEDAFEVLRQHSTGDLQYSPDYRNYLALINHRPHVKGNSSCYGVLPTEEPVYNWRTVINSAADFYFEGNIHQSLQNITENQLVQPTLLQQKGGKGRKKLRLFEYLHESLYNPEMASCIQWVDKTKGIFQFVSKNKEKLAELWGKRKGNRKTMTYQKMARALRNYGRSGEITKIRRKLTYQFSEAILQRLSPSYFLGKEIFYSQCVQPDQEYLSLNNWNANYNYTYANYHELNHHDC
In short, it runs like this:
as §1

A further assay concerns the target ELF4 (Homo sapiens, UniProt Q99607 1-663). An outline of the steps:
as §1

In the next assay the target is ETV1 (Homo sapiens, UniProt P50549 1-477). An outline of the steps: as §1
In another assay the target is T8, ERF (Homo sapiens, UniProt P50548 1-548).
T8 sequence: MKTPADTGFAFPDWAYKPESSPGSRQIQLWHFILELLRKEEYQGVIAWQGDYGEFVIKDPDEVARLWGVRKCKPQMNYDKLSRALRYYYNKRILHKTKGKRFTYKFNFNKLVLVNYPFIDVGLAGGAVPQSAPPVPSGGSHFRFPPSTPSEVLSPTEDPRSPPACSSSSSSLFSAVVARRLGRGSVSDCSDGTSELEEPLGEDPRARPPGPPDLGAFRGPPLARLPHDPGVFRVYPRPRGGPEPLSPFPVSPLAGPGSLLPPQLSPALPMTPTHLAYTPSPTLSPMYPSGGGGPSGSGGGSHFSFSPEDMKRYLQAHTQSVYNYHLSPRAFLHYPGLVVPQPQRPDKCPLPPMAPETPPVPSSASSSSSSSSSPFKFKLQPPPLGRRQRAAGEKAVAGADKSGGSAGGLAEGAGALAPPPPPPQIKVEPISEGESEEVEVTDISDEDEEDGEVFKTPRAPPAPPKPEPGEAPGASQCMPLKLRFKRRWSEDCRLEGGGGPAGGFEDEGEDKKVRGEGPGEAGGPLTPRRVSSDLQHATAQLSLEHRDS
An outline of the steps: as §1

For the next assay, the target named is T9, ETV3L (Homo sapiens, UniProt Q6ZN32 1-361).
T9 sequence: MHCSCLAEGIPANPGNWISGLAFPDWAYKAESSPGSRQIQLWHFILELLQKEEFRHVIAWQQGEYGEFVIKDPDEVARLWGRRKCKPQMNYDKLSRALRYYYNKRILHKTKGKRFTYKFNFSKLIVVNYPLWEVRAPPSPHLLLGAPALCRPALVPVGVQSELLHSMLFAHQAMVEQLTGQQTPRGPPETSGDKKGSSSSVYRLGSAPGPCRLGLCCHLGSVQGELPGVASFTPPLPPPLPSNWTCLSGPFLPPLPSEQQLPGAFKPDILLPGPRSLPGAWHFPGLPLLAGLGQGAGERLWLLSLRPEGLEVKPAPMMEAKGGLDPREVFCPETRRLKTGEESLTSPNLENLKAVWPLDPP
An outline of the steps:
as §1

The target in the next assay is T10, ETS2 (Homo sapiens, UniProt P15036 1-469).
T10 sequence: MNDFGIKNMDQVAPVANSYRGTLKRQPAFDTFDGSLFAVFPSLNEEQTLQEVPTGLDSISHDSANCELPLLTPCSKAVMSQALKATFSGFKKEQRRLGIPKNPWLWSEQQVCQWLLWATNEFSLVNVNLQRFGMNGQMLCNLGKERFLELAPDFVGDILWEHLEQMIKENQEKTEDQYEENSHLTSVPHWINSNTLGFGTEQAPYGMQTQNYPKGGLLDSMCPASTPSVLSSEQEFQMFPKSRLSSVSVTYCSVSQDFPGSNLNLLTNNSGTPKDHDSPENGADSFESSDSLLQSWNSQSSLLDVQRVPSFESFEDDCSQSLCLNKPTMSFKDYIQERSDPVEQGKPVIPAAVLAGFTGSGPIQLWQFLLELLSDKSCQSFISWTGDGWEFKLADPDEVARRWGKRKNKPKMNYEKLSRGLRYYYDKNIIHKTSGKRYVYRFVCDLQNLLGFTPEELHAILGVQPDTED
In short, it runs like this: as §1

A further assay deals with T11, ELF5 (Homo sapiens, UniProt Q9UKW6-2 1-255).
T11 sequence: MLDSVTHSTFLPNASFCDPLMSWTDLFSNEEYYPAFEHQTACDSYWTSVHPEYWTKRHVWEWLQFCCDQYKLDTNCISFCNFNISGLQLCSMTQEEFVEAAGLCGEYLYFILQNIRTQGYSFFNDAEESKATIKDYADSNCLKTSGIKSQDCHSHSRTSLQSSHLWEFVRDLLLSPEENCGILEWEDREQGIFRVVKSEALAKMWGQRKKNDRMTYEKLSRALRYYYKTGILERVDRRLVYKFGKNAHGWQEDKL
In short, it runs like this: as §1

A further assay has as its target T12, ETV3 (Homo sapiens, UniProt P41162-2 1-143).
T12 sequence: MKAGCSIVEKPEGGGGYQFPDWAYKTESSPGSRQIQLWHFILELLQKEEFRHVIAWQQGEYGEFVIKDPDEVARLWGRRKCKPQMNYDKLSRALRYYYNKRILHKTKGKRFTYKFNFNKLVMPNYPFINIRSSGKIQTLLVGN
An outline of the steps: as §1

Another assay addresses ETV6 (Homo sapiens, UniProt P41212 1-452). In short, it runs like this:
as §1

In article PMC7862700, “An all-to-all approach to the identification of sequence-specific readers for epigenetic DNA modifications on cytosine” one finds binding signal data, which are given here for 1 sequence.

Sequence of ELF1 (P32519 whole entry): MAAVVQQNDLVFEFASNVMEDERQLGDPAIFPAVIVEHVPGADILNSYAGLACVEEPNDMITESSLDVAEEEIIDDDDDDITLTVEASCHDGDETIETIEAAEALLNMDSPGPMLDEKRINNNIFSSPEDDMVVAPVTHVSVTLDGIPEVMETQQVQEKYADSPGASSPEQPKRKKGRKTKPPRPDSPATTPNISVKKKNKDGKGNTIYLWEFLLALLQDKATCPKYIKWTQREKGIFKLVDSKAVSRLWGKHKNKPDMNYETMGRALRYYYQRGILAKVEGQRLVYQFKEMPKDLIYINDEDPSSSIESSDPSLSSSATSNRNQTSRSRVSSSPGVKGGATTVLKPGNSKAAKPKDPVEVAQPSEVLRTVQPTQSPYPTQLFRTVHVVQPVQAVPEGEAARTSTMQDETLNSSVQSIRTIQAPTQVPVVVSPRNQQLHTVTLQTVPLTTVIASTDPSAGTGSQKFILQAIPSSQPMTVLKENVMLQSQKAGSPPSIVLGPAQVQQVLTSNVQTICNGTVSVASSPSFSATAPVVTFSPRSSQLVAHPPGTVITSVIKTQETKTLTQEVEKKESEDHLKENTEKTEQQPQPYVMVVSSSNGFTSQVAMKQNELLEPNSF
Sequence of ETV1 (P50549 whole entry): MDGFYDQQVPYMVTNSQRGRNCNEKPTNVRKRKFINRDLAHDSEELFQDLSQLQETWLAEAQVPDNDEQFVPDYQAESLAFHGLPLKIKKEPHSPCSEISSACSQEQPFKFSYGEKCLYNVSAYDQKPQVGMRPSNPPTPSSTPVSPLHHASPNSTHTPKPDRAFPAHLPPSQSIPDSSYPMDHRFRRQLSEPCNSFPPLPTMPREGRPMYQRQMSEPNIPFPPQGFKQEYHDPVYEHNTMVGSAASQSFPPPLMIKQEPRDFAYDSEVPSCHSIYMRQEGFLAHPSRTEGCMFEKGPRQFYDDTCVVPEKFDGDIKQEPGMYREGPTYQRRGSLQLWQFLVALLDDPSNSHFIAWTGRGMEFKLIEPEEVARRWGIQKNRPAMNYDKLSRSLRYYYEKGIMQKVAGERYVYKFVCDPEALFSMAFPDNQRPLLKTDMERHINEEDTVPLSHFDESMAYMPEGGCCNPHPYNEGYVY
Sequence of SPIB (Q01892 whole entry): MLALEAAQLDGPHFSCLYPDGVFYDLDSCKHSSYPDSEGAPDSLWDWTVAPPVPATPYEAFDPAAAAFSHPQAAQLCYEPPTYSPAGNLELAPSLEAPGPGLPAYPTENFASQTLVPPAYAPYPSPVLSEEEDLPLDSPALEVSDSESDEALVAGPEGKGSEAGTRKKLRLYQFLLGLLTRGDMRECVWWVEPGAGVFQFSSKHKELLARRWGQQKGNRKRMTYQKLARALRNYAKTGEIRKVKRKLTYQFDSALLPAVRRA
Sequence of ELF4 (Q99607 whole entry): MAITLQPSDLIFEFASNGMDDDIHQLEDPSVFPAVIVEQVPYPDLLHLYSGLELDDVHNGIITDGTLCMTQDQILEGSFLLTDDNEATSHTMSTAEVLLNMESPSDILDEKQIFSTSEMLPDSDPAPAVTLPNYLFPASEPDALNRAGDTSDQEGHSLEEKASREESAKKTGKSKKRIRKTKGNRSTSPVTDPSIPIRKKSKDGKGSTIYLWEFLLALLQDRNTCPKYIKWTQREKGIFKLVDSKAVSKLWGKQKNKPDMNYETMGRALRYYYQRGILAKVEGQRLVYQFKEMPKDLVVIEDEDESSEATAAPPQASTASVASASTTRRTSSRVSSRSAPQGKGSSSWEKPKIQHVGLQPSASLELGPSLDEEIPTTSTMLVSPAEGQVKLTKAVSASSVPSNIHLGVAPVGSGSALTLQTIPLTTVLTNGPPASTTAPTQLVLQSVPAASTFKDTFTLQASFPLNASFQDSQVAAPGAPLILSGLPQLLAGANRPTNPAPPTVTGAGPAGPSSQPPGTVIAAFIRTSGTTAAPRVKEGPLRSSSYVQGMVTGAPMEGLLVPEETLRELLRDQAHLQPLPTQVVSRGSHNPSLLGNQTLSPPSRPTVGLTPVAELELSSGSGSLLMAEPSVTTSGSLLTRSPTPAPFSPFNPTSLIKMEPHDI
Sequence of ETV6 (P41212 whole entry): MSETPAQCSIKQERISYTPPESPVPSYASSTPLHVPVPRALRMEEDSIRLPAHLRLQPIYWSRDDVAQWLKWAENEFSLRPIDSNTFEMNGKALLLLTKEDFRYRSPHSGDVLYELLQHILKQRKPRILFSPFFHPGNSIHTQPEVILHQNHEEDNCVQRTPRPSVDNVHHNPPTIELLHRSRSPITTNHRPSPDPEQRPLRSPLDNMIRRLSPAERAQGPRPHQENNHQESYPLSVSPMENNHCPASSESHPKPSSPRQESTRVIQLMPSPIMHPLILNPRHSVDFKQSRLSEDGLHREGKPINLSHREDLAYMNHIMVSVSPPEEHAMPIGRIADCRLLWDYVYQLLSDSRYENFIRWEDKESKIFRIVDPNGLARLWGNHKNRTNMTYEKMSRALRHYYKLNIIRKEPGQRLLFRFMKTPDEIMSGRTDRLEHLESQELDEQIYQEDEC
Sequence of ETV5 (P41161 whole entry): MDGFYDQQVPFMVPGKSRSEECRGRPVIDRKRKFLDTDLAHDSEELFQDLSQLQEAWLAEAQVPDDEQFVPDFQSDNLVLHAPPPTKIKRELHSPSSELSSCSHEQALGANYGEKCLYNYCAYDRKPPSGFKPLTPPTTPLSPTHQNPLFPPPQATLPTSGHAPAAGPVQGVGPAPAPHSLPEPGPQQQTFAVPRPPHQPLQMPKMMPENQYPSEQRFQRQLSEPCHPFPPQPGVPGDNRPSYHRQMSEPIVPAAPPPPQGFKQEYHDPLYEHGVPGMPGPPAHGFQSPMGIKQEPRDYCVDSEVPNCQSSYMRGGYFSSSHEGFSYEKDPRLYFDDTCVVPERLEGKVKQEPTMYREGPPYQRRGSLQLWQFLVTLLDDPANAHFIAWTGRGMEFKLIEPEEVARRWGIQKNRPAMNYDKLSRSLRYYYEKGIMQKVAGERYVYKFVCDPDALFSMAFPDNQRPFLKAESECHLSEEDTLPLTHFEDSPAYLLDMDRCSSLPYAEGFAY

Take GGTTTT: the binding signal is 1.22 fold enrichment (6-mer frequency, TF over GST control) with FLI1; 1.2 fold enrichment (6-mer frequency, TF over GST control) with GABPA; 1.1 fold enrichment (6-mer frequency, TF over GST control) in the assay with ERG; 1.11 fold enrichment (6-mer frequency, TF over GST control) with ELF1; 1.08 fold enrichment (6-mer frequency, TF over GST control) with EHF; 1.24 fold enrichment (6-mer frequency, TF over GST control) with SPI1. The binding signal with SPIB is 1.05 fold enrichment (6-mer frequency, TF over GST control); in the assay with ELK3, 1.04 fold enrichment (6-mer frequency, TF over GST control); with FEV it was 1.13 fold enrichment (6-mer frequency, TF over GST control); with ETV5, 1.11 fold enrichment (6-mer frequency, TF over GST control); with SPIC, 1.04 fold enrichment (6-mer frequency, TF over GST control); with ELF4, 1.15 fold enrichment (6-mer frequency, TF over GST control). Also, the binding signal with ETV1 is 1.15 fold enrichment (6-mer frequency, TF over GST control); with ERF, 1.24 fold enrichment (6-mer frequency, TF over GST control); with ETV3L it was 1.08 fold enrichment (6-mer frequency, TF over GST control); with ETS2, 1.1 fold enrichment (6-mer frequency, TF over GST control); with ELF5, 1.12 fold enrichment (6-mer frequency, TF over GST control); with ETV3, 1.14 fold enrichment (6-mer frequency, TF over GST control). Besides, in the assay with ETV6, the binding signal is 1.05 fold enrichment (6-mer frequency, TF over GST control).
